# Results from PMC11062922 (Nature Chemical Biology, 2023).
# Where two headings read alike, the source gives them in different places.
# System: AAK1
# Settings: read-out: apparent Kd, n = 1
substance,measurement,setting,value
Lestaurtinib,potency estimated from few doses,"compound concentrations:100 nM and 1000 nM (sheet 'Lestaurtinib' of Supplementary Table 1),run:Lestaurtinib_02339_R2,Plate:MR001",85.5 nM
same,potency estimated from few doses,"compound concentrations:100 nM and 1000 nM (sheet 'Lestaurtinib' of Supplementary Table 1),run:Lestaurtinib_02339_R3,Plate:MR001",53.3 nM
same,potency estimated from few doses,"compound concentrations:100 nM and 1000 nM (sheet 'Lestaurtinib' of Supplementary Table 1),run:Lestaurtinib_02364_R3,Plate:MR002",69.8 nM
same,potency estimated from few doses,"compound concentrations:100 nM and 1000 nM (sheet 'Lestaurtinib' of Supplementary Table 1),run:Lestaurtinib_02367_R1,Plate:MR003",65.4 nM
same,potency estimated from few doses,"compound concentrations:100 nM and 1000 nM (sheet 'Lestaurtinib' of Supplementary Table 1),run:Lestaurtinib_02367_R2,Plate:MR003",78.3 nM
same,potency estimated from few doses,"compound concentrations:100 nM and 1000 nM (sheet 'Lestaurtinib' of Supplementary Table 1),run:Lestaurtinib_02367_R3,Plate:MR003",77.2 nM
same,potency estimated from few doses,"compound concentrations:100 nM and 1000 nM (sheet 'Lestaurtinib' of Supplementary Table 1),run:Lestaurtinib_02381_R1,Plate:MR004",66.8 nM
same,potency estimated from few doses,"compound concentrations:100 nM and 1000 nM (sheet 'Lestaurtinib' of Supplementary Table 1),run:Lestaurtinib_02381_R3,Plate:MR004",45.5 nM
same,potency estimated from few doses,"compound concentrations:100 nM and 1000 nM (sheet 'Lestaurtinib' of Supplementary Table 1),run:Lestaurtinib_02407_R1,Plate:MR005",63.9 nM
same,potency estimated from few doses,"compound concentrations:100 nM and 1000 nM (sheet 'Lestaurtinib' of Supplementary Table 1),run:Lestaurtinib_02407_R2,Plate:MR005",53.3 nM
same,potency estimated from few doses,"compound concentrations:100 nM and 1000 nM (sheet 'Lestaurtinib' of Supplementary Table 1),run:Lestaurtinib_02407_R3,Plate:MR005",73.1 nM
same,potency estimated from few doses,"compound concentrations:100 nM and 1000 nM (sheet 'Lestaurtinib' of Supplementary Table 1),run:Lestaurtinib_02422_R2,Plate:MR006",18.9 nM
same,potency estimated from few doses,"compound concentrations:100 nM and 1000 nM (sheet 'Lestaurtinib' of Supplementary Table 1),run:Lestaurtinib_02422_R3,Plate:MR006",72.2 nM
same,potency estimated from few doses,"compound concentrations:100 nM and 1000 nM (sheet 'Lestaurtinib' of Supplementary Table 1),run:Lestaurtinib_02437_R2,Plate:MR007",69.6 nM
same,potency estimated from few doses,"compound concentrations:100 nM and 1000 nM (sheet 'Lestaurtinib' of Supplementary Table 1),run:Lestaurtinib_02438_R1,Plate:MR008",74.4 nM
same,potency estimated from few doses,"compound concentrations:100 nM and 1000 nM (sheet 'Lestaurtinib' of Supplementary Table 1),run:Lestaurtinib_02438_R2,Plate:MR008",72.4 nM
same,potency estimated from few doses,"compound concentrations:100 nM and 1000 nM (sheet 'Lestaurtinib' of Supplementary Table 1),run:Lestaurtinib_02443_R1,Plate:MR009",59.8 nM
same,potency estimated from few doses,"compound concentrations:100 nM and 1000 nM (sheet 'Lestaurtinib' of Supplementary Table 1),run:Lestaurtinib_02443_R2,Plate:MR009",72.4 nM
same,potency estimated from few doses,"compound concentrations:100 nM and 1000 nM (sheet 'Lestaurtinib' of Supplementary Table 1),run:Lestaurtinib_02473_R1,Plate:MR010",56.2 nM
same,potency estimated from few doses,"compound concentrations:100 nM and 1000 nM (sheet 'Lestaurtinib' of Supplementary Table 1),run:Lestaurtinib_02473_R3,Plate:MR010",40.1 nM
same,potency estimated from few doses,"compound concentrations:100 nM and 1000 nM (sheet 'Lestaurtinib' of Supplementary Table 1),run:Lestaurtinib_02482_R1,Plate:MR011",62.4 nM
same,potency estimated from few doses,"compound concentrations:100 nM and 1000 nM (sheet 'Lestaurtinib' of Supplementary Table 1),run:Lestaurtinib_02482_R2,Plate:MR011",81.9 nM
same,potency estimated from few doses,"compound concentrations:100 nM and 1000 nM (sheet 'Lestaurtinib' of Supplementary Table 1),run:Lestaurtinib_02482_R3,Plate:MR011",69.5 nM
same,potency estimated from few doses,"compound concentrations:100 nM and 1000 nM (sheet 'Lestaurtinib' of Supplementary Table 1),run:Lestaurtinib_02487_R1,Plate:MR012",45.5 nM
same,potency estimated from few doses,"compound concentrations:100 nM and 1000 nM (sheet 'Lestaurtinib' of Supplementary Table 1),run:Lestaurtinib_02487_R2,Plate:MR012",64.8 nM
same,potency estimated from few doses,"compound concentrations:100 nM and 1000 nM (sheet 'Lestaurtinib' of Supplementary Table 1),run:Lestaurtinib_02487_R3,Plate:MR012",70.8 nM
same,potency estimated from few doses,"compound concentrations:100 nM and 1000 nM (sheet 'Lestaurtinib' of Supplementary Table 1),run:Lestaurtinib_02496_R1,Plate:MR013",93.7 nM
same,potency estimated from few doses,"compound concentrations:100 nM and 1000 nM (sheet 'Lestaurtinib' of Supplementary Table 1),run:Lestaurtinib_02496_R2,Plate:MR013",80.9 nM
same,potency estimated from few doses,"compound concentrations:100 nM and 1000 nM (sheet 'Lestaurtinib' of Supplementary Table 1),run:Lestaurtinib_02566_R1,Plate:MR014",85.4 nM
same,potency estimated from few doses,"compound concentrations:100 nM and 1000 nM (sheet 'Lestaurtinib' of Supplementary Table 1),run:Lestaurtinib_02566_R2,Plate:MR014",74.9 nM
same,potency estimated from few doses,"compound concentrations:100 nM and 1000 nM (sheet 'Lestaurtinib' of Supplementary Table 1),run:Lestaurtinib_02572_R1,Plate:MR015",46 nM
same,potency estimated from few doses,"compound concentrations:100 nM and 1000 nM (sheet 'Lestaurtinib' of Supplementary Table 1),run:Lestaurtinib_02572_R2,Plate:MR015",79.8 nM
same,potency estimated from few doses,"compound concentrations:100 nM and 1000 nM (sheet 'Lestaurtinib' of Supplementary Table 1),run:Lestaurtinib_02572_R3,Plate:MR015",95.8 nM
same,potency estimated from few doses,"compound concentrations:100 nM and 1000 nM (sheet 'Lestaurtinib' of Supplementary Table 1),run:Lestaurtinib_02577_R1,Plate:MR016",58.2 nM
same,potency estimated from few doses,"compound concentrations:100 nM and 1000 nM (sheet 'Lestaurtinib' of Supplementary Table 1),run:Lestaurtinib_02577_R2,Plate:MR016",52.8 nM
same,potency estimated from few doses,"compound concentrations:100 nM and 1000 nM (sheet 'Lestaurtinib' of Supplementary Table 1),run:Lestaurtinib_02577_R3,Plate:MR016",59.6 nM
same,potency estimated from few doses,"compound concentrations:100 nM and 1000 nM (sheet 'Lestaurtinib' of Supplementary Table 1),run:Lestaurtinib_02584_R1,Plate:MR017",83.9 nM
same,potency estimated from few doses,"compound concentrations:100 nM and 1000 nM (sheet 'Lestaurtinib' of Supplementary Table 1),run:Lestaurtinib_02584_R2,Plate:MR017",61 nM
same,potency estimated from few doses,"compound concentrations:100 nM and 1000 nM (sheet 'Lestaurtinib' of Supplementary Table 1),run:Lestaurtinib_02584_R3,Plate:MR017",88.2 nM
same,potency estimated from few doses,"compound concentrations:100 nM and 1000 nM (sheet 'Lestaurtinib' of Supplementary Table 1),run:Lestaurtinib_02601_R1,Plate:MR018",68.7 nM
same,potency estimated from few doses,"compound concentrations:100 nM and 1000 nM (sheet 'Lestaurtinib' of Supplementary Table 1),run:Lestaurtinib_02601_R3,Plate:MR018",47.3 nM
same,potency estimated from few doses,"compound concentrations:100 nM and 1000 nM (sheet 'Lestaurtinib' of Supplementary Table 1),run:Lestaurtinib_02606_R1,Plate:MR019",69.9 nM
